Bioassay records as filed in PubChem BioAssay.
SW480 rerep: inducers of DNA re-replication in SW480 colon cancer cells; SW480 DNA re-replication, Hoechst DNA content imaging, 48 h; 340,000 compounds, 1.8% hits; Potency, µM (series often up to 46.1 µM), hits mostly activators; AID 624297; also: nearly all actives have a fitted effect of over 55% in size
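Compounds, transferred as 23 nL by pin tool, were incubated with cells for 48 hr; DNA content per nucleus was then quantified by Hoechst staining and fluorescence plate imaging.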
MCF10A rerep: inducers of DNA re-replication in MCF 10A breast cells; 350,000 compounds, 2.9% hits; Potency, µM (series often up to 46.1 µM), actives largely listed as activators; MCF 10A DNA re-replication, Hoechst nuclear intensity, 48 h; AID 624296; also: nearly all actives have a fitted effect of over 50% in size
ELG1 DNA repair: blocks ELG1-dependent DNA repair in HEK293T cells; HEK293T ELG1-luciferase reporter, luminescence, 16 h; DNA damage induced by 5-fluorouridine; Potency, µM (series often up to 46.1 µM), usual class: inhibitors; 330,000 compounds, 2.3% hits; also: nearly all actives have a fitted effect of over 55% in size
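HEK293T cells expressing luciferase-tagged ELG1 (2,000/well) received 5-Fluorouridine plus compound or DMSO for 16 hr at 37 °C. Luciferase was read by ONE-Glo luminescence after 30 min at room temperature.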
KB-V1 MDR tox: kills drug-selected multidrug resistant KB-V1 cells | Potency, µM (highest dose often 46.1 µM), usual class: cytotoxic | KB-V1 MDR cells viability, CellTiter-Glo, 72 h | 400,000 compounds, 3.4% hits; also: nearly all actives have a fitted effect of over 60% in size
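KB-V1 cells (P-gp-expressing MDR subline of KB-3-1) in phenol-red-free DMEM with 10% FBS were exposed to library compounds over a concentration series for 72 h at 37 degrees C. Viability read by CellTiter-Glo luminescence; concentration-effect curves fitted after normalization.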
KB-3-1 tox: kills parental KB-3-1 adenocarcinoma cells. KB-3-1 viability, CellTiter-Glo ATP luminescence, 72 h. Potency, µM (highest dose often 46.1 µM), hits mostly cytotoxic. 400,000 compounds, 1.4% hits; also: nearly all actives have a fitted effect of over 60% in size
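Cytotoxicity in the drug-sensitive parental line KB-3-1 was scored as loss of CellTiter-Glo luminescence following 72 h incubation with compound. Values come from curve fitting of normalized concentration-response data.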
Large screens that a line does not name were inactive. The list is not random: actives were taken first. Their share in the collection is about 8.1%. Calls follow the shape of the dose curve; as a rule, active = well fitted curve in the direction sought with a large enough effect; inconclusive = small, poorly fitted or top-dose-only effect, or another doubt; inactive = no such curve, though single readings can be large; an effect the other way counts as inactive or inconclusive.

Cc1ccccc1CN1c2ccccc2-c2nc(SCC(=O)c3ccccc3)ncc2S1(=O)=O	none (no result: SW480 rerep, MCF10A rerep, ELG1 DNA repair)
Nc1cc2ccncc2c2ccccc12	SW480 rerep inconclusive, MCF10A rerep 21µM, ELG1 DNA repair 1.8µM, KB-V1 MDR tox inconclusive
COc1ccccc1/C=C1\CCCC2=C1Nc1nnnn1C2c1ccccc1OC (stereo not given)	SW480 rerep inconclusive, MCF10A rerep inconclusive, KB-V1 MDR tox 8.2µM, KB-3-1 tox inconclusive
O=C(Cc1ccc(-n2c(=O)c3ccccc3n(Cc3ccccc3Cl)c2=O)cc1)NCC1CCCO1 (stereo not given)	ELG1 DNA repair 9.2µM, KB-V1 MDR tox inconclusive
O=C1c2cccc3c([N+](=O)[O-])ccc(c23)C(=O)N1O	SW480 rerep inconclusive, MCF10A rerep 21µM
Cc1cc(OCC(=O)Nc2nccs2)c2c(C)cc(=O)oc2c1	ELG1 DNA repair inconclusive
CCC(=O)Nc1ccc(Nc2nc(C)c([N+](=O)[O-])c(Nc3ccc(NC(=O)CC)cc3)n2)cc1	MCF10A rerep inconclusive, ELG1 DNA repair 12µM, KB-V1 MDR tox inconclusive
CN(Cc1ccccc1)C(=O)c1cccc(NC(=O)C2CCCN(C(=O)OC(C)(C)C)C2)c1 (stereo not given)	ELG1 DNA repair 25.9µM
O=C(Nc1ccccc1)Nc1ncc([N+](=O)[O-])s1	SW480 rerep inconclusive, ELG1 DNA repair inconclusive, KB-V1 MDR tox inconclusive, KB-3-1 tox 18µM
CC(C(=O)N1CCc2ccccc21)N1CCc2ccccc2C1 (stereo not given)	ELG1 DNA repair inconclusive, KB-V1 MDR tox 14.6µM
O=C(Nc1nc(-c2ccc(S(=O)(=O)N3CCOCC3)cc2)cs1)c1ccccc1	ELG1 DNA repair 13µM, KB-V1 MDR tox inconclusive
COc1ccc(-c2nc(SCC(=O)NC3CCCCC3)n[nH]2)cc1	SW480 rerep 16.4µM, MCF10A rerep inconclusive, ELG1 DNA repair inconclusive, KB-V1 MDR tox inconclusive, KB-3-1 tox inconclusive
CN1C(=O)CN(CCN2CC(=O)N(C)C(=O)C2)CC1=O	none (no result: SW480 rerep, MCF10A rerep, ELG1 DNA repair)
O=C(Nc1cccc(Cl)c1)N(Cc1nc2ccccc2c(=O)[nH]1)C1CCCC1	MCF10A rerep inconclusive, KB-V1 MDR tox inconclusive
Cc1ccc(C(=O)N(Cc2cccnc2)Cc2cc3cc(C)ccc3n3nnnc23)cc1	ELG1 DNA repair 21µM, KB-V1 MDR tox inconclusive
COCc1cc(O)c(O)c(O)c1-c1c(COC)cc(O)c(O)c1O	none (no result: SW480 rerep, MCF10A rerep, ELG1 DNA repair)
O=C(OCc1ccccc1)N1Cc2ccnnc2CC1c1ccccc1Br (stereo not given)	none (no result: SW480 rerep, MCF10A rerep, ELG1 DNA repair)
CCOC(=O)c1c(NC(=O)CN2C(=O)NC(C)(c3ccc(Cl)cc3)C2=O)sc(C(=O)NC)c1C (stereo not given)	MCF10A rerep inconclusive, ELG1 DNA repair 18µM
CN(C)c1ccc(/C=C/c2ccnc3ccccc23)cc1[N+](=O)[O-]	KB-V1 MDR tox inconclusive (no result: SW480 rerep, MCF10A rerep, ELG1 DNA repair)
CC(Nc1nc(-c2ccccc2)nc2ccccc12)c1ccccc1 (stereo not given)	MCF10A rerep inconclusive, ELG1 DNA repair inconclusive, KB-3-1 tox inconclusive
COc1ccc(CNC(=O)C2CCN(S(=O)(=O)c3ccc(F)cc3)CC2)cc1	none (no result: SW480 rerep, MCF10A rerep, ELG1 DNA repair)
Nc1ccc[n+](CC(=O)c2ccc(F)cc2)c1	KB-3-1 tox inconclusive (no result: SW480 rerep, MCF10A rerep, ELG1 DNA repair)
CN(C)CCCNc1ccc(-c2cc(Nc3cccc(Cl)c3)ncn2)cn1	SW480 rerep inconclusive, MCF10A rerep 21µM, ELG1 DNA repair inconclusive
O=C(NCc1ccc(F)cc1)C(c1cccnc1)N(C(=O)c1csnn1)c1ccccc1 (stereo not given)	none
COc1ccccc1-c1csc(C(NC(C)=O)c2ccccc2)n1 (stereo not given)	none (no result: SW480 rerep, MCF10A rerep, ELG1 DNA repair)
Cc1nc2ccc(C(=O)Nc3cccc([N+](=O)[O-])c3)cc2s1	none
CCOCCCNC(=S)N1CCN(c2nc(-c3ccccc3)cs2)CC1	MCF10A rerep inconclusive, ELG1 DNA repair inconclusive, KB-V1 MDR tox inconclusive
CN=C1N(C)C[C@@H]2[C@@H]3C(=O)N(C)C(=O)[C@@H]3[C@](Cc3ccccc3)(C(=O)OC)N12	none
CC(C)(C)C(=O)Nc1cc2nn(-c3ccccc3)nc2cc1Cl	SW480 rerep 7.3µM, MCF10A rerep inconclusive, ELG1 DNA repair inconclusive
O=C1N=C(N2CCOCC2)S/C1=C/c1ccc(-c2ccc(F)cc2)o1	SW480 rerep inconclusive, MCF10A rerep inconclusive, ELG1 DNA repair inconclusive
Cc1ccc(S(=O)(=O)N2CCOCC2)cc1C(=O)NCc1cccnc1	none
O=C(Cn1nnc(-c2cccc(C(F)(F)F)c2)n1)NCc1ccc(F)cc1	KB-V1 MDR tox inconclusive (no result: SW480 rerep, MCF10A rerep, ELG1 DNA repair)
